The values below come from the supplement of paper PMC9023506.

Where a name gives a salt, the structure may show the parent alone.

The test system of one experiment is Danio rerio larvae (5 dpf). As to the kind of experiment: habituation to 1-s acoustic pulses, difference vs DMSO (percentage points (treated minus DMSO)); higher = more of the behaviour than the DMSO vehicle control. Conditions: 10 µM; exposure time: 3 h pre-incubation + 3 h imaging. In outline: (§1)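 Five-days-post-fertilisation wild-type zebrafish larvae were held in 96-well ProxiPlates and exposed to each library drug at a final 10 µM, diluted 1000× from DMSO stocks into egg water, with 48 larvae per drug. Exposure lasted 3 h before and 3 h during imaging at 28.5 °C, with images taken every 6 s across a 3-h program of rest, moving coloured lines and acoustic pulses. An ImageJ macro scored movement and upper-half location, and each behaviour score is the treated-group mean minus the vehicle-group mean, expressed in percentage points.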
Regarding `CC[C@H](C)C(=O)O[C@H]1C[C@@H](C)C=C2C=C[C@H](C)[C@H](CC[C@@H]3C[C@@H](O)CC(=O)O3)[C@H]21` [Lovastatin], the “habituation to 1-s acoustic pulses” value is -1.04. `CN[C@H]1CC[C@@H](c2ccc(Cl)c(Cl)c2)c2ccccc21` [Sertraline hydrochloride]: the “habituation to 1-s acoustic pulses” value is -2.9. On the same count and under the same terms, to `Cc1ccc(O)c([C@H](CCN(C(C)C)C(C)C)c2ccccc2)c1` [Tolterodine L-tartrate] belongs -4.35. The same measure, in the same setting: to `Cc1c(-c2ccc(O)cc2)n(Cc2ccc(OCCN3CCCCCC3)cc2)c2ccc(O)cc12` [Bazedoxifene acetate] belongs 0.273; to `O=C1CCc2ccc(OCCCCN3CCN(c4cccc(Cl)c4Cl)CC3)cc2N1` [Aripiprazole], -5.72. Same read-out and setting: to `COc1cc2nc(N3CCN(C(=O)C4COc5ccccc5O4)CC3)nc(N)c2cc1OC` (stereo not drawn) [Doxazosin mesylate] belongs -2.28. Consider `COCCc1ccc(OCC(O)CNC(C)C)cc1` (stereo not drawn) [Metoprolol tartrate], for which the “habituation to 1-s acoustic pulses” value is -3.95. On the same count and under the same terms, to `CCc1nc(N)nc(N)c1-c1ccc(Cl)cc1` [Pyrimethamine] belongs 5.04; to `CC(C)(C(=O)O)c1ccc(C(O)CCCN2CCC(C(O)(c3ccccc3)c3ccccc3)CC2)cc1` (stereo not drawn) [Fexofenadine hydrochloride], 0.783. As to `Cc1cc(C2CCCCC2)n(O)c(=O)c1` [Ciclopirox], the “habituation to 1-s acoustic pulses” value stood at 0.443. `CC(C)COCC(CN(Cc1ccccc1)c1ccccc1)N1CCCC1` (stereo not drawn) [Bepridil hydrochloride]: the “habituation to 1-s acoustic pulses” value is -6.51. Turning to `CC(C)(C(=O)c1cccnc1)c1cccnc1` [Metyrapone], the “habituation to 1-s acoustic pulses” value is -0.218.

Regarding `N[C@@H]1[C@H]2CN(c3nc4c(cc3F)c(=O)c(C(=O)O)cn4-c3ccc(F)cc3F)C[C@@H]12` [Trovafloxacin mesylate], the “habituation to 1-s acoustic pulses” value is -3.6.

Another experiment deals with Danio rerio larvae (5 dpf). Put plainly: excitability to 1-s acoustic pulses, difference vs DMSO (percentage points (treated minus DMSO)); higher = more of the behaviour than the DMSO vehicle control. Conditions: 10 µM; exposure time: 3 h pre-incubation + 3 h imaging. The method in brief:
as §1
`O=C1CCc2cc(OCCCCc3nnnn3C3CCCCC3)ccc2N1` [Cilostazol]: the “excitability to 1-s acoustic pulses” value came out at 6.57. Same read-out and setting: next, `Cc1ccc(O)c([C@H](CCN(C(C)C)C(C)C)c2ccccc2)c1` [Tolterodine L-tartrate]: 7.2; `CCc1nc(N)nc(N)c1-c1ccc(Cl)cc1` [Pyrimethamine]: 6.41; `CCCCCCCN(CC)CCCC(O)c1ccc(NS(C)(=O)=O)cc1` (stereo not drawn) [Ibutilide hemifumarate]: 12.9. With `NS(=O)(=O)Cc1noc2ccccc12` [Zonisamide], the “excitability to 1-s acoustic pulses” value worked out at 2.79. As for `CC(C)(C(=O)O)c1ccc(C(O)CCCN2CCC(C(O)(c3ccccc3)c3ccccc3)CC2)cc1` (stereo not drawn) [Fexofenadine hydrochloride], the “excitability to 1-s acoustic pulses” value is -6.48.

Take `Cc1cc(C2CCCCC2)n(O)c(=O)c1` [Ciclopirox]: the “excitability to 1-s acoustic pulses” value came to 5.96. Take `CN(C)C(=N)NC(=N)N` [Metformin hydrochloride]: the “excitability to 1-s acoustic pulses” value is 4.58.

Regarding `COc1ccccc1OCCNCC(O)COc1cccc2[nH]c3ccccc3c12` (stereo not drawn) [Carvedilol], the “excitability to 1-s acoustic pulses” value is 21. On the same count and under the same terms, next, `N[C@@H]1[C@H]2CN(c3nc4c(cc3F)c(=O)c(C(=O)O)cn4-c3ccc(F)cc3F)C[C@@H]12` [Trovafloxacin mesylate]: 11.3.
